Compounds with a hit are over-represented: about 4.1% of the library has one in this group of screens.
ssDAF-12 act: S. stercoralis DAF-12 nuclear receptor activators, primary screen, cell-based, luminescence, HEK293, GRIP1 co-expression, lit1-tk-luc | Nuclear hormone receptor DAF-12 (Strongyloides stercoralis) | HEK293 ssDAF-12/GRIP1 lit1-tk-luc reporter; % of 3 µM dafachronic acid response | activation, % at 6.8 µM | actives 1% (n = 370,000) | AID 652126, 2013;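 active = activation above the mean over all tested compounds plus 3 SD, cut at about 0.9% in these data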;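 also: 0% = DMSO-only wells and 100% = 3 µM delta7-dafachronic acid wells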
hcDAF12 agonist: H. contortus DAF-12 nuclear receptor activators, primary screen, cell-based, luminescence, HEK293, lit1-tk-luc reporter; activation, % at 6.8 µM; actives 1.4% (n = 370,000); HEK293 hcDAF-12 lit1-tk-luc reporter; 0% DMSO, 100% Δ7-dafachronic acid;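 active = activation above the mean of all tested compounds plus 3 SD, cut at about 5.5% in these data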;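 also: 100% = response to 3 µM Δ7-dafachronic acid high control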
DAX1 inh-1: DAX1 (NR0B1) inhibitors, primary screen, cell-based, HEK293, Gal4-DAX1, luciferase luminescence; Nuclear receptor subfamily 0 group B member 1 (Homo sapiens), P51843; HEK293 Gal4-DAX1 luciferase reporter; inhibition, % at 6.75 µM; actives 0.99% (n = 340,000);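 active = inhibition above the mean over all tested compounds plus 3 SD, cut at about 4.2% in these data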;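 also: 0% = DAX1-transfected cells with DMSO and 100% = empty-vector control cells with DMSO; inhibition shows as a rise in luminescence from relieved DAX1 repression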
Target sequence (P51843 207-470 limits assumed): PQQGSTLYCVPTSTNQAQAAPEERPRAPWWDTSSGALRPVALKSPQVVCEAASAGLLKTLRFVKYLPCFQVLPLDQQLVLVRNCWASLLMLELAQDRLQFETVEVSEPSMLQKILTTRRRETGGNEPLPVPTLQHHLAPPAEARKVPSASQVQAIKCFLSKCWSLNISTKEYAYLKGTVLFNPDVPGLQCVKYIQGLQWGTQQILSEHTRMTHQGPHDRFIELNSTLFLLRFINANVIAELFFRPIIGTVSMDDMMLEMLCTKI
hgDAF-12 ag: H. glycines DAF-12 receptor agonists, primary screen, cell-based, luminescence, HEK293, GAL4 fusion, UAS-luciferase; HEK293 GAL4-hgDAF12 UAS-luciferase reporter, agonist luminescence; normalized to butyrate control; AID 687014, 2013; activation, % at 6.8 µM; Nuclear hormone receptor DAF-12 (Heterodera glycines), GAL4 fusion; actives 1.8% (n = 370,000);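 active = activation above a cutoff set at the mean of all screened compounds plus 3 SD, cut at about 10% in these data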;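 also: 0% = DMSO wells and 100% = sodium butyrate wells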
DAX1 inh-2: DAX1 (NR0B1) inhibitors on StAR promoter, primary screen, cell-based, luminescence, SF-1 (NR5A1), full-length DAX-1; AID 652010, 2013; inhibition, % at 6.8 µM; HEK293T StAR-luciferase reporter, SF-1/DAX-1 repression relief; actives 1.1% (n = 370,000);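 active = inhibition above the mean over all tested compounds plus 3 SD, cut at about 3.6% in these data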;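 also: 0% = DAX-1 cells with DMSO and 100% = cells lacking DAX-1 with DMSO; higher inhibition means more luminescence from relief of DAX-1 repression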
DAX1 inh confirm: DAX1 (NR0B1) inhibitors relieving SF-1 repression, confirmation, cell-based, luminescence, HEK293T, full-length DAX-1, SF-1 activated StAR promoter; actives 87% (n = 2,400); inhibition, % at 6.8 µM; shares compounds with DAX1 inh-2; AID 652134, 2013; HEK293T StAR-promoter luciferase reporter, SF-1/DAX-1 repression;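 active = inhibition above the average of every tested compound plus 3 SD, cut at about 3.8% in these data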;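 also: 0% = DAX-1 cells with DMSO and 100% = no DAX-1 control cells with DMSO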
Target sequence (P51843 whole entry, looked up): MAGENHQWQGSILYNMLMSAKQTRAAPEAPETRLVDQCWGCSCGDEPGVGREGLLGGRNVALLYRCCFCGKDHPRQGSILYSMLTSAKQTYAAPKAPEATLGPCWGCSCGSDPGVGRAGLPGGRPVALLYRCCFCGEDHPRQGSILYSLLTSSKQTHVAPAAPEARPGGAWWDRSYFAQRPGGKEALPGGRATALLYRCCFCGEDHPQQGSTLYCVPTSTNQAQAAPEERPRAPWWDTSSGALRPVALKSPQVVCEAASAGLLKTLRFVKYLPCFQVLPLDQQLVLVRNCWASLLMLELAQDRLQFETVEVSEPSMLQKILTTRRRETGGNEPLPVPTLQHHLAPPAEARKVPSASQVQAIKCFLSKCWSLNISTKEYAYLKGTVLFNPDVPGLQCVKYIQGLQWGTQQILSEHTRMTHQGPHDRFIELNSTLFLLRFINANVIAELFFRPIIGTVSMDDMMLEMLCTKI
SF1 AF2mut Luc: StAR reporter signal changes without DAX1, counter-screen for DAX1 inhibitor project, cell-based, luminescence, AF-2 mutant SF-1, transactivation. shares compounds with DAX1 inh-2. HEK293 StAR-luciferase, SF-1 AF2 mutant. inhibition, % at 6.8 µM. actives 78% (n = 2,400). AID 652136, 2013;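 active = inhibition above the mean of all tested compounds plus 3 SD, cut at about 3% in these data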;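 also: 0% = DAX-1 transfected cells with DMSO and 100% = cells without DAX-1 with DMSO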
LXRb hcDAF ctr: LXR agonists, Gal4 luciferase reporter, confirmation, counter-screen for hcDAF-12 agonist project, cell-based, luminescence, HEK293, H. contortus campaign; shares compounds with hcDAF12 agonist; HEK293 Gal4-LXR tk-luc reporter, 24 h; normalized: DMSO 0%, positive control 100%; activation, % at 6.8 µM; 3,400 tested, under 10 active;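 active = mean percent activation of the reporter above a cutoff set as the average over tested compounds plus their standard deviation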
hcDAF12 ag: H. contortus DAF-12 receptor agonists, confirmation, cell-based, luminescence, HEK293, lit1-tk-luc, triplicate; shares compounds with hcDAF12 agonist; HEK293 hcDAF-12 lit1-tk-luc reporter; % of Δ7-dafachronic acid response; activation, % at 6.8 µM; actives 61% (n = 3,400); AID 743032, 2013;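 active = mean activation across triplicate tests above the threshold derived from the earlier primary screen, cut at about 5.5% in these data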;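 also: 0% = DMSO only wells and 100% = 3 µM Δ7-dafachronic acid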
hgDAF12 conf: H. glycines DAF-12 receptor agonists, confirmation, cell-based, luminescence, HEK293, GAL4-LBD fusion; shares compounds with hgDAF-12 ag; HEK293 GAL4-hgDAF12 luciferase reporter, agonist mode; percent of butyrate response; activation, % at 6.8 µM; actives 80% (n = 3,300); AID 743050, 2013;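 active = mean activation over triplicate wells above the hit cutoff derived from the earlier primary screen, cut at about 11% in these data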;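 also: 0% = DMSO low control and 100% = 2 mM sodium butyrate high control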
LXR ag 2: LXR agonists, Gal4 luciferase reporter, confirmation, counter-screen for hgDAF-12 agonist project, cell-based, luminescence, HEK293, H. glycines campaign | AID 743051, 2013 | 3,300 tested, under 10 active | shares compounds with hgDAF-12 ag | 24 h | activation, % at 6.8 µM;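 active = mean activation of the triplicate above a set limit carried over from the primary screen, none filed active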
* marks the source's active call; other numbers are inactive results; nt = not tested or not shown.

SMILES	ssDAF-12 act	hcDAF12 agonist	DAX1 inh-1	hgDAF-12 ag	DAX1 inh-2	DAX1 inh confirm	SF1 AF2mut Luc	hgDAF12 conf	LXR ag 2	others
CCC(CO)Nc1ccn2nc(-c3ccccc3)cc2n1 (stereo unspecified)	-0.4	2.5	nt	18.2*	9.5*	8.9*	7.2*	15.9*	0.6
CCC(C)(C)NC(=S)Nc1ccc(-c2nc3ccc(C)cc3s2)cc1	0.9*	9.1*	1.5	20.2*	8.4*	16.4*	7.6*	19.2*	1.0	LXRb hcDAF ctr=0.9;hcDAF12 ag=5.7*
Cc1ccc(CCNC(=O)c2cccc(N3CCCC3=O)c2)cc1	nt	nt	0.2	nt	nt	nt	nt	nt	nt
CCCCNC(=O)Nc1nc2ccccc2s1	0.1	2.8	8.8*	14.6*	5.5*	10.5*	4.8*	14.7*	0.7
CC1CCCC(C)N1C(=O)CSc1nnc(COc2ccccc2)n1-c1ccccc1 (stereo unspecified)	-1.6	0.6	-0.3	-3.2	-0.4	nt	nt	nt	nt
CCC/C(=C1/c2ccccc2C(=O)N1c1ccccc1)c1c(C)noc1C	-0.8	-0.5	nt	4.5	-0.4	nt	nt	nt	nt
COCC(=O)Nc1c(C(=O)Nc2ccc3c(c2)OCCO3)oc2ccccc12	-0.5	3.5	1.0	17.0*	4.6*	8.6*	5.9*	17.7*	0.9
CS(=O)(=O)N[C@@H]1C[C@@H]2O[C@H](CO)CC[C@@H]2O[C@@H]1CCc1ccc(/C=C/c2ccccc2)cc1	-1.2	-4.4	nt	-6.2	-2.7	nt	nt	nt	nt
O=C(NCCO)C(=O)Nc1cc2c3c(c1)CCC(=O)N3CCC2	-0.8	1.4	0.3	-0.1	-0.1	nt	nt	nt	nt
CCOc1ccc(/C=N/Nc2ccc(Cl)nn2)c(O)c1	-0.4	1.2	0.7	4.0	0.1	nt	nt	nt	nt
c1cncc(-c2nc3cc4ccccc4cc3[nH]2)c1	1.5*	9.5*	4.6*	20.6*	7.8*	11.0*	5.3*	20.6*	1.1	LXRb hcDAF ctr=1.8;hcDAF12 ag=9.6*
O=C(Nc1ccc2c(c1)OCCO2)c1cccc2nc3ccccc3nc12	-1.8	-1.9	0.3	3.3	-1.0	nt	nt	nt	nt
Cc1ccc(-c2nc(Nc3ccccc3)n[nH]2)cc1	1.4*	12.2*	2.4	14.4*	6.2*	23.0*	11.4*	21.7*	1.3	LXRb hcDAF ctr=1.9;hcDAF12 ag=13.1*
O=C(O)c1ccc(N/N=C/c2ccc(-c3ccccc3Cl)o2)cc1	1.3*	9.8*	-0.8	23.8*	9.2*	26.1*	10.5*	12.3*	1.1	LXRb hcDAF ctr=1.6;hcDAF12 ag=11.7*
O=C(NN=C1CCCCCC1)c1cccs1	0.8	8.0*	2.6	25.4*	13.1*	1.4	0.6	6.3	0.2	LXRb hcDAF ctr=0.1;hcDAF12 ag=2.1
Cc1ccnc(NC(=O)c2oc3ccccc3c2C)c1	3.0*	19.9*	-0.1	22.1*	10.5*	9.2*	3.7*	19.6*	1.4	LXRb hcDAF ctr=1.7;hcDAF12 ag=15.1*
Cc1ccc2nc(N(CCN3CCOCC3)C(=O)CCS(=O)(=O)c3ccccc3)sc2c1	-0.1	0.2	3.7	13.8*	5.1*	6.8*	4.8*	11.4*	0.3
CCSc1nnc(NC(=O)c2ccco2)s1	-0.9	-0.2	-0.1	4.5	1.2	nt	nt	nt	nt
COc1ccccc1C(=O)NNC(=O)c1cccc(Cl)c1	0.7	13.2*	1.1	17.1*	5.6*	14.0*	7.9*	16.5*	0.7	LXRb hcDAF ctr=1.0;hcDAF12 ag=7.5*
CC1C(=O)N2CCCc3cc(S(=O)(=O)Nc4ccccc4C(N)=O)cc1c32 (stereo unspecified)	-0.6	-0.3	1.2	0.0	0.7	nt	nt	nt	nt
Cc1ccsc1C(=O)Nc1ccc2c(c1)OCCO2	-0.5	5.0	-1.4	20.9*	4.6*	13.9*	7.7*	15.0*	0.9
COC(=O)C1C(=O)c2c([nH]c(C(=O)OC3CCCC3C)c2C)CC1C (stereo unspecified)	0.6	0.8	3.7	18.2*	4.7*	5.5*	3.3*	10.5*	0.7
COc1ccc2c(c1)CCCN2C(=O)C1CCCN(S(=O)(=O)c2cccs2)C1 (stereo unspecified)	-1.1	-2.8	nt	3.4	-0.6	nt	nt	nt	nt
CCCCNC(=S)Nc1ccc(-c2nc3ccc(C)cc3s2)cc1	0.8	10.3*	1.1	20.1*	7.1*	13.3*	9.0*	20.1*	0.9	LXRb hcDAF ctr=1.5;hcDAF12 ag=5.3
c1ccc(-c2noc(-c3ccc4c(c3)OCO4)n2)cc1	1.2*	6.3*	4.1	21.6*	5.0*	18.4*	7.7*	19.3*	1.1
CCCc1cc(=O)oc2cc(OC(=O)CN3C(=O)NC4(CCCC4)C3=O)ccc12	-1.4	-1.8	-0.5	0.1	-0.3	nt	nt	nt	nt
O=C(Nc1ccc(NC(=O)c2ccco2)nc1)c1ccco1	-0.3	3.0	-0.9	14.9*	5.9*	10.2*	2.9*	12.9*	0.7
COc1cccc(-c2cc(C(=O)NC3CCCC3)no2)c1	0.0	5.1	1.9	19.9*	5.0*	9.9*	5.3*	16.4*	1.0
CCOC(=O)COc1ncn(-c2ccccc2)n1	-0.8	0.4	0.0	-0.8	-0.1	nt	nt	nt	nt

Bioassay records (PubChem)
